Assay [1] is described as follows: qHTS for Inhibitors of the Functional Ribonucleoprotein Complex (vRNP) of Lassa (LASV) Arenavirus: LASV Primary Screen - GLuc reporter signal (AID 1347082; calls by dose curve; tested in HEK293 reporter line; note: nearly all actives have a fitted effect of over 60% in size; for activity change, negative = inhibition: % is set by controls: 0 for no effect and ±100 for the full control effect).
Assay [2] is described as follows: qHTS for Inhibitors of the Functional Ribonucleoprotein Complex (vRNP) of Lassa (LASV) Arenavirus: Viability assay - alamar blue signal for LASV Primary Screen (AID 1347083; calls by dose curve; tested in HEK293 reporter line; note: nearly all actives have a fitted effect of over 80% in size).
Assay [3] can be described thus: qHTS for Inhibitors of the Functional Ribonucleoprotein Complex (vRNP) of Lymphocytic Choriomeningitis Arenaviruses (LCMV): Viability assay - alamar blue signal for LCMV Primary Screen (AID 1347085; calls by dose curve; tested in HEK293 reporter line; note: nearly all actives have a fitted effect of over 80% in size).
Assay [4] has as its target Nucleoprotein (Lymphocytic choriomeningitis virus (strain Armstrong)) (UniProt P09992). The assay is described as follows: qHTS for Inhibitors of the Functional Ribonucleoprotein Complex (vRNP) of Lymphocytic Choriomeningitis Arenaviruses (LCMV): LCMV Primary Screen - GLuc reporter signal (AID 1347086). For activity change, negative = inhibition: % is set by controls: 0 for no effect and ±100 for the full control effect. Note: nearly all actives have a fitted effect of over 70% in size.
A short description of assay [5]: Cytotoxicity counterscreen for inhibitors of SARS-CoV-2 cell entry (AID 1645845). For activity change, negative = cytotoxicity: % is set by controls: 0 for no effect and ±100 for the full control effect. Note: nearly all actives have a fitted effect of over 50% in size. Put shortly: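 HEK293-ACE2 cells (Expi293F stably expressing human ACE2) seeded overnight, then compound for 1 h plus 48 h at 37C. Viability as ATP content by luminescence; normalized to wells with cells and media-only wells.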
The nature of assay [6]: Primary qHTS to identify inhibitors of SARS-CoV-2 cell entry (AID 1645846). Note: nearly all actives have a fitted effect of over 45% in size. As to conditions: activity change, negative = inhibition: at 57.1 µM (top of the series) unless noted. Put shortly: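 HEK293-ACE2 (Expi293F, stable hACE2), 1500 cells/well, o/n 37C; cpd 23 nL pin, 1 h; MLV-PP w/ SARS-CoV-2-S (Wuhan-Hu-1, Δ19 C-term); 48 h 37C; Bright-Glo luminescence; normalized vs S-PP and bald PP.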

Results filed as inconclusive are left out. The source made the active and inactive calls. Unless noted, calls come from the whole dose curve. Peptide text beside a SMILES is read from it. * marks the point of attachment. Cbz = O=C(OCc1ccccc1)*
Potency is the fitted concentration of half-maximal effect.

Sequence of Nucleoprotein (Lymphocytic choriomeningitis virus (strain Armstrong)) (P09992 whole entry, looked up): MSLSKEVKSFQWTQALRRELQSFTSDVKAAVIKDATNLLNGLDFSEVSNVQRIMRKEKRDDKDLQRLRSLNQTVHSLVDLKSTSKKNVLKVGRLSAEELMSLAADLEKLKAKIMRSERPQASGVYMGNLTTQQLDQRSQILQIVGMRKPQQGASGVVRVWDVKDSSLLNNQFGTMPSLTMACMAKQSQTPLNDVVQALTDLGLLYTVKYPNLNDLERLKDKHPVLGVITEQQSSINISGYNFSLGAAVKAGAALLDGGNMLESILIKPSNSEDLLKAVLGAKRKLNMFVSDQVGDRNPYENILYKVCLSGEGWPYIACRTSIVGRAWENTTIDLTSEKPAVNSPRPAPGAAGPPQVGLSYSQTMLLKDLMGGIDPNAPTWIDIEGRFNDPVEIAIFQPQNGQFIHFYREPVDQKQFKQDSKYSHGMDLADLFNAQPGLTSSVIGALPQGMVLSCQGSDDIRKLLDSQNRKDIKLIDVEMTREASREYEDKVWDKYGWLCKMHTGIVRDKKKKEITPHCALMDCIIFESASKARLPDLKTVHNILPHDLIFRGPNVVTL

On to `CCOC(=O)C1=C(O)C(=O)N(Cc2ccccc2)C1`, for which the Potency entry in assay [1], in assay [2], in assay [3], in assay [4], in assay [5] and in assay [6] was “inactive” in each case.

In the case of `COc1nccc(-c2c(-c3ccc(F)cc3)ncn2C2CCC(O)CC2)n1` (centres undefined), the Potency entry in assay [1], in assay [2], in assay [3], in assay [4], in assay [5] and in assay [6] was “inactive” each time.

Consider `O=C(O)c1cc(O)c2c(c1)C(=O)c1cccc(O)c1C2=O`, for which the Potency entry in assay [1], in assay [2], in assay [3], in assay [4] and in assay [5] was “inactive” in each case.

As to `O=C(O)C1=CC(O)C(O)[C@H](O)C1` (some centres undefined), the Potency result in assay [1], in assay [2], in assay [3], in assay [4] and in assay [5] was “inactive” in each case.

Regarding `CC(C)C[C@@H](C=O)NC(=O)[C@H](CC(C)C)NC(=O)[C@H](CC(C)C)NC(=O)OCc1ccccc1` (Cbz-Leu-Leu-Leu-aldehyde), the Potency is 1.93 µM (active) in assay [1]; 4.32 µM (active) in assay [2]; 5.44 µM (active) in assay [3]; 3.43 µM (active) in assay [4]; 1.12 µM (active) in assay [5]. Moreover, in assay [6], the activity change, negative = inhibition is -96.8%.

For the compound `CCn1cc(-c2ccnc3[nH]c(-c4cccc(CN(C)C)c4)cc23)c(-c2ccc(NC(=O)N(C)C)cc2)n1`, the Potency in assay [1] was 13.7 µM (active); in assay [2], 4.85 µM (active); in assay [3], 2.43 µM (active); in assay [4] it was 3.43 µM (active). Also, the Potency entry in assay [5] is “inactive”.

Consider `Cc1cnc(CNC(=O)c2c(=O)c3ccc(N4CCCN(C)CC4)nc3n3c2sc2ccccc23)cn1`, for which the Potency entry in assay [1] and in assay [4] was “inactive” in each case. Also, the Potency in assay [2] is 15 µM (active); in assay [3] it was 8.41 µM (active). For the same compound, the activity change, negative = cytotoxicity in assay [5] was -25.6% [at 11.3 µM] (inactive).

On to `CNC(=O)c1ccc2cc(C3(O)CCn4cncc43)ccc2c1` (centres undefined), for which the Potency result in assay [1], in assay [2], in assay [3], in assay [4] and in assay [5] was “inactive” each time. Further, the activity change, negative = inhibition in assay [6] is -19.9%.

Consider `O=S(=O)(O)c1ccc2cc(N=Nc3cc(S(=O)(=O)O)c4cccnc4c3O)ccc2c1`, for which the Potency entry in assay [1], in assay [2], in assay [3], in assay [4], in assay [5] and in assay [6] was “inactive” each time.

As to `O=c1ncn2nc(Sc3ccc(F)cc3F)ccc2c1-c1c(Cl)cccc1Cl`, the Potency entry in assay [1], in assay [2], in assay [3], in assay [4] and in assay [5] was “inactive” in each case.

Consider `Cc1noc(-c2ccc(CSCCC(=O)O)cc2)c1NC(=O)OC(C)c1ccccc1Cl` (centres undefined), for which the Potency result in assay [1], in assay [2], in assay [3], in assay [4] and in assay [5] was “inactive” throughout. Besides, the activity change, negative = inhibition in assay [6] was -12.6%.

As for `OC[C@@H](O)[C@@H](O)[C@H](O)[C@@H](O)CO`, the Potency entry in assay [1], in assay [2], in assay [3], in assay [4], in assay [5] and in assay [6] was “inactive” throughout.

In the case of `CC[C@H](C)n1cc(C)c2c(C(=O)NCc3c(C)cc(C)[nH]c3=O)cc(-c3ccc(N4CCNCC4)nc3)cc21`, the Potency result in assay [1], in assay [2], in assay [3], in assay [4] and in assay [5] was “inactive” in each case.

With `CC1(COc2ccc3c(c2)ncn3-c2ccc3cccc(N4CCC(N)CC4)c3n2)COC1`, the Potency was 0.0544 µM (active) in assay [1], 28.2 µM (active) in assay [5] and 10 µM (active) in assay [6]. Further, the Potency entry in assay [2], in assay [3] and in assay [4] was “inactive” throughout.

With `CC(NCCc1ccc(O)cc1)C(O)c1ccc(O)cc1` (centres undefined), the Potency result in assay [1], in assay [2], in assay [3], in assay [4] and in assay [5] was “inactive” in each case. For the same compound, in assay [6], the activity change, negative = inhibition is -5.33%.

Turning to `COc1ccc(C(=O)CC2(O)C(=O)Nc3c(Cl)ccc(Cl)c32)cc1` (centres undefined), the Potency in assay [1] was 24.3 µM (active); in assay [2] it was 1.53 µM (active); in assay [3] it was 0.432 µM (active); in assay [4], 2.73 µM (active). Further, the Potency result in assay [5] is “inactive”.

Turning to `Cc1ccc(C(C)(O)c2nc3ccccc3s2)c(C)c1` (centres undefined), the Potency result in assay [1], in assay [2], in assay [3], in assay [4] and in assay [5] was “inactive” each time.

`C=C1c2cccc(O)c2C(O)=C2C(=O)[C@@]3(O)C(O)=C(C(N)=O)C(=O)[C@@H](N(C)C)[C@@H]3[C@@H](O)[C@H]12`: the Potency entry in assay [1], in assay [2], in assay [3], in assay [4] and in assay [5] was “inactive” throughout. In assay [6], the activity change, negative = inhibition was -17.4%.

Take `O=C(c1ccc(C(=O)N2CCC(N3CCCC3)CC2)c(Nc2ccccc2)c1)N1CCC(N2CCCC2)CC1`: the Potency entry in assay [1], in assay [2], in assay [3], in assay [4] and in assay [5] was “inactive” each time.

Take `C[C@H](NC(=O)Cc1cc(F)cc(F)c1)C(=O)N[C@H](C(=O)OC(C)(C)C)c1ccccc1`: the Potency result in assay [1], in assay [2], in assay [3], in assay [4] and in assay [5] was “inactive” throughout. Besides, the activity change, negative = inhibition in assay [6] is -33%.

Regarding `NCc1c[nH]c(=S)n1[C@H]1CCc2c(F)cc(F)cc2C1`, the Potency entry in assay [1], in assay [2], in assay [3], in assay [4] and in assay [5] was “inactive” each time. For the same compound, in assay [6], the activity change, negative = inhibition is -19.7%.

Turning to `COc1ccc(Nc2nccc(NCCO)n2)cc1`, the Potency entry in assay [1], in assay [2], in assay [3], in assay [4], in assay [5] and in assay [6] was “inactive” throughout.

Take `Cn1c(CNc2ccc(C(=N)N)cc2)nc2cc(C(=O)N(CCC(=O)O)c3ccccn3)ccc21`: the Potency result in assay [1], in assay [2], in assay [3] and in assay [4] was “inactive” each time. Moreover, in assay [5], the activity change, negative = cytotoxicity was -8.56% [at 0.702 µM] (inactive). Besides, the activity change, negative = inhibition in assay [6] is -9.36% [at 0.702 µM].

The values are drawn from PubChem BioAssay (NCATS).
